The list is not random: actives were taken first. Their share in the collection is about 1.1%.
HTR5A ag: HTR5A agonists in luminescence cell assay, primary screen, counter-screen for OPRM1-OPRD1 heterodimer agonist project, full-deck HTS; cell-based; activation, % at 9.3 µM; 340,000 compounds, 0.61% hits; in the data active means activation mostly above about 9.5%, no sharp cut-off; inactive means mostly below about 7.6%;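 further: 0% = cells with vehicle only and 100% = reference agonist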
MOR-DOR inv ag-1: inverse agonists of MOR-DOR heterodimerization, primary screen, cell-based, luminescence; Mu-type opioid receptor (Homo sapiens) + Delta-type opioid receptor (Homo sapiens), …; cell-based MOR-DOR heterodimer luminescence, inverse agonism; inhibition, % at 9.3 µM; 340,000 compounds, 0.21% hits; AID 504357, 2011; in the data active means inhibition above about 22%, passing the limit was not always enough;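 further: 0% = cells with DMSO and 100% = wells without cells with DMSO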
Target sequence (P35372 whole entry, looked up): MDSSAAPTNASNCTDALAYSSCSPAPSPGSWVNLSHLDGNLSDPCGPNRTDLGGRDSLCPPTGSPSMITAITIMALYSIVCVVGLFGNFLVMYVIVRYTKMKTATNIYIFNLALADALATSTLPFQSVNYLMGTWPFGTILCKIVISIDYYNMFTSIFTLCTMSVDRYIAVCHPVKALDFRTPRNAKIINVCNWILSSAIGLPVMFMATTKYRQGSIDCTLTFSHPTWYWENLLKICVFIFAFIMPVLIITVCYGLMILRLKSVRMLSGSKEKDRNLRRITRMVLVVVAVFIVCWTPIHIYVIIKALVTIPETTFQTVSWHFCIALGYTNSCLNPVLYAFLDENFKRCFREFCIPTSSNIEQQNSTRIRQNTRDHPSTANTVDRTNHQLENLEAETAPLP
Target sequence (P41143 whole entry, looked up): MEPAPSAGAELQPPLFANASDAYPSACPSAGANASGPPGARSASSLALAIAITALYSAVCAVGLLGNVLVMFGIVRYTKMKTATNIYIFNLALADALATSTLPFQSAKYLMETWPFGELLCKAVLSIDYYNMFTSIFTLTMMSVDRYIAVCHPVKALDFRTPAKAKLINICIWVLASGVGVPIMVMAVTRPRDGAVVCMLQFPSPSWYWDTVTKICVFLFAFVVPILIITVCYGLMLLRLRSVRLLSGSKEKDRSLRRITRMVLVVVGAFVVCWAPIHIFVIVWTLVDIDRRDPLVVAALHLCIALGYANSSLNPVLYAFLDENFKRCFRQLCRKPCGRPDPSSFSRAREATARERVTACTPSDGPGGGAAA
MOR-DOR ag: agonists of OPRM1-OPRD1 heterodimerization, primary screen, cell-based, luminescence; activation, % at 9.3 µM; cells; Mu-type opioid receptor (Homo sapiens) + Delta-type opioid receptor (Homo sapiens), …; 340,000 compounds, 0.3% hits; in the data active means activation above about 18%;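 further: 0% = vehicle-treated cells and 100% = reference agonist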
HTR5A inv ag: HTR5A inverse agonists in luminescence cell assay, primary screen, counter-screen for OPRM1-OPRD1 heterodimer inverse agonist project, full-deck HTS; HTR5A cell line, inverse agonism; inhibition, % at 9.3 µM; 340,000 compounds, 0.083% hits; in the data active means inhibition mostly above about 23%, no sharp cut-off; inactive means mostly below about 18%;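 further: 0% = cells with DMSO and 100% = no-cell wells with DMSO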
MOR-DOR inv ag-2: inverse agonists of MOR-DOR heterodimerization, counter-screen for HTR5A inverse agonist project, cell-based, luminescence. shares compounds with HTR5A inv ag. U2OS counter-screen cells, complementation luminescence. inhibition, % at 9.3 µM. 190 tested, under 10 active;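 further: 0% = cells with DMSO and 100% = wells without cells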
HTR5A inv confrm: HTR5A inverse agonists, retest of hits, confirmation, cell-based, luminescence; shares compounds with HTR5A inv ag; HTR5A-expressing cells, inverse agonism; inhibition, % at 9.3 µM; 190 tested, under 10 active;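 further: 0% = cells with DMSO and 100% = no cells with DMSO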
* = called active by the depositor. Unless noted, how the calls were made is not given here.

`COc1cc(/C=C2/SC(=S)N(CC3CCCO3)C2=O)ccc1O` (stereo unspecified) gave HTR5A ag -11, MOR-DOR inv ag-1 -4, MOR-DOR ag 1, HTR5A inv ag 44*, MOR-DOR inv ag-2 -69 and HTR5A inv confrm 28.
COc1ccc(NC(=O)c2ccc(NC(=O)c3nc4nccc(C)n4n3)cc2)cc1 was read as HTR5A ag -2, MOR-DOR inv ag-1 3, MOR-DOR ag -1, HTR5A inv ag 36*, MOR-DOR inv ag-2 -10 and HTR5A inv confrm 13.
Screening CCc1ccc(S(=O)(=O)N/N=C\c2cn(CC(N)=O)c3ccccc23)cc1 returned HTR5A ag 6, MOR-DOR inv ag-1 6, MOR-DOR ag -1 and HTR5A inv ag -19.
For Cc1cc(C(=O)CN2C(=O)C(=O)N(CCC3=CCCCC3)C2=O)c(C)n1C the results were HTR5A ag -15, MOR-DOR inv ag-1 14, MOR-DOR ag -3, HTR5A inv ag 37*, MOR-DOR inv ag-2 -413 and HTR5A inv confrm -58.
CCOc1cc(/C=C2/SC(=S)N(CC3CCCO3)C2=O)ccc1O (stereo unspecified) was read as HTR5A ag -11, MOR-DOR inv ag-1 21, MOR-DOR ag -5, HTR5A inv ag 31*, MOR-DOR inv ag-2 -46 and HTR5A inv confrm 25.
`COc1ccc(-n2c(Cc3cccn3C)nnc2SCC(=O)NC2CCCCC2)cc1` gave HTR5A ag -12, MOR-DOR inv ag-1 14, MOR-DOR ag -3, HTR5A inv ag 33*, MOR-DOR inv ag-2 -8 and HTR5A inv confrm 0.
For CNc1c(C(=O)O)ccc2c1C(=O)c1ccccc1C2=O the results were HTR5A ag -9, MOR-DOR inv ag-1 12, MOR-DOR ag -2, HTR5A inv ag 36*, MOR-DOR inv ag-2 -193 and HTR5A inv confrm -20.
Oc1ccc(Cl)cc1N=Cc1sc2ccccc2c1Cl was read as HTR5A ag 3, MOR-DOR inv ag-1 -24, MOR-DOR ag 5 and HTR5A inv ag -8.
O=[N+]([O-])c1cccc(C=NNc2ccc3ccccc3n2)c1O was read as HTR5A ag -9, MOR-DOR inv ag-1 11, MOR-DOR ag -2, HTR5A inv ag 35*, MOR-DOR inv ag-2 13 and HTR5A inv confrm 47*.
O=C(CSc1nnc(-c2ccccc2O)o1)N1CCOCC1 was read as HTR5A ag -3, MOR-DOR inv ag-1 3, MOR-DOR ag 0 and HTR5A inv ag 8.
CCOc1ccc(OCC(=O)N(CCC2=CCCCC2)c2c(N)n(Cc3ccccc3)c(=O)[nH]c2=O)cc1 was read as HTR5A ag 0, MOR-DOR inv ag-1 -9, MOR-DOR ag 2 and HTR5A inv ag 0.
S=C1NCCc2ccccc2C1c1ccccc1 (stereo unspecified) was read as HTR5A ag -5, MOR-DOR inv ag-1 13, MOR-DOR ag -2 and HTR5A inv ag 5.
Cc1ccc(NC(=O)CNC(=O)COc2ccccc2)nc1 was read as HTR5A ag -20, MOR-DOR inv ag-1 13, MOR-DOR ag -3, HTR5A inv ag 49*, MOR-DOR inv ag-2 inactive and HTR5A inv confrm -5.
Screening FC(F)Oc1ccccc1NC(=S)NCCc1ccccc1 returned HTR5A ag -17, MOR-DOR inv ag-1 -9, MOR-DOR ag 2, HTR5A inv ag 45*, MOR-DOR inv ag-2 inactive and HTR5A inv confrm -31.
`CCN(CC)CCn1c2c(c(SCC(=O)NCc3ccccc3)nc1=O)CCC2` gave HTR5A ag -2, MOR-DOR inv ag-1 9, MOR-DOR ag -2 and HTR5A inv ag 4.
Screening COc1ccc(N2C(=O)CCC(C(=O)N3CCCCC3)C2c2ccc(F)cc2)cc1 (stereo unspecified) returned HTR5A ag 5, MOR-DOR inv ag-1 17, MOR-DOR ag -4 and HTR5A inv ag -1.
For CCOc1ccccc1N(CC(=O)NC1CCCCC1)S(=O)(=O)c1ccccc1 the results were HTR5A ag 2, MOR-DOR inv ag-1 -22, MOR-DOR ag 3 and HTR5A inv ag -39.
Screening COCCNC(=O)CCN1N=C(c2ccccc2)CCC1=O returned HTR5A ag -3, MOR-DOR inv ag-1 22, MOR-DOR ag -5 and HTR5A inv ag 12.
CCc1nn(CC(=O)NCCCN2CCOCC2)c(=O)c2cc3c(OC)cccc3n12 was read as HTR5A ag 6, MOR-DOR inv ag-1 4, MOR-DOR ag -1 and HTR5A inv ag -24.
For Cc1ccc(C(C)(C)NC(=O)C2CCC(=O)N(CC3CCCCC3)C2)cc1 (stereo unspecified) the results were HTR5A ag -1, MOR-DOR inv ag-1 -6, MOR-DOR ag 1 and HTR5A inv ag 5.
C/C(=N\NC(=S)NCc1ccccc1)c1ccc2ccccc2c1OC(F)F was read as HTR5A ag -22, MOR-DOR inv ag-1 -11, MOR-DOR ag 2, HTR5A inv ag 54*, MOR-DOR inv ag-2 -24 and HTR5A inv confrm 4.
`CC1CC(C)CN(c2ncc3c(n2)CC(c2ccc(Cl)cc2)CC3=O)C1` (stereo unspecified) gave HTR5A ag -10, MOR-DOR inv ag-1 4, MOR-DOR ag -1, HTR5A inv ag 32*, MOR-DOR inv ag-2 -13 and HTR5A inv confrm -9.
`OC(c1cc(-c2ccc(Cl)cc2)nc2ccccc12)C1CCCCN1` (stereo unspecified) gave HTR5A ag -2, MOR-DOR inv ag-1 -28, MOR-DOR ag 6 and HTR5A inv ag 7.
`O=C(CSC1=N/C(=C/c2ccc(Cl)c(Cl)c2)C(=O)N1c1ccccc1F)NC1CC1` gave HTR5A ag -1, MOR-DOR inv ag-1 8, MOR-DOR ag -1, HTR5A inv ag 37*, MOR-DOR inv ag-2 -24 and HTR5A inv confrm 14.
`O=C(Nc1nccs1)c1c(O)c2c([nH]c1=O)CCCC2` gave HTR5A ag -3, MOR-DOR inv ag-1 11, MOR-DOR ag -2 and HTR5A inv ag 11.
For Cc1ccc2ccc(C(Nc3cccc(C(F)(F)F)c3)c3cccnc3)c(O)c2n1 (stereo unspecified) the results were HTR5A ag -32, MOR-DOR inv ag-1 -24, MOR-DOR ag 4, HTR5A inv ag 89*, MOR-DOR inv ag-2 -11 and HTR5A inv confrm -13.
Cc1cccc(NC(=S)NCc2ccc(F)cc2)c1C was read as HTR5A ag 8, MOR-DOR inv ag-1 -5, MOR-DOR ag 1 and HTR5A inv ag 4.

Assay outcomes from PubChem BioAssay.
